The full ranking holds about 4,500 sequences; the median of “median log2 fold change of GCK-ALFA target abundance (FLAG IP / Myc IP barcode read proportion)” is about 0.078, and the lowest 2% start at about -0.6. The entries come from a sample that favours the lowest values as a whole.
B1: GBRAP_184_5358 (protein)
chain: EVRHLSVTVETKEEAVEKLAEAREEIRASGLPTVLVVELKNADLETVETVMELLAELREEGLIERGIVVVDDDRSEEEIDKMVELADRYGVDLVVAIPEE
B2: GBRAP_159_3958 (protein)
chain: MEELEKRVKEAKEKAKDNPEVVKLIEEVYDLIKEGEDAETIADFTVGSIVTLDVTPEEARLVLSVLPEETRRLAAEDLAYLAEELGREDLAAAARAILEE
B3: GBRAP_128_3325 (protein)
chain: MNEERIKEAEEIIKEIVKADVEEAKKLTEELLKLMETMTDEERDIVVEIMEKELEKLDAEKLDAIADTIRELQPTLDPLTARYAAEIEVEALNLAEEKEE
B4: GBRAP_160_4149 (protein)
chain: SEELKKLIKEIKEITEEAIKLMEGETPEEAKVIAKVALGEIVMLVESNEEVSEETEEKVGEIADEAEEYLDENPDLTVEEIKELLKKAGEEVIKIIEEEL
B5: GBRAP_160_4147 (protein)
chain: SAELKALIEEIREITEEAIKLMEGETPEEAKVIARVALGEIVMLVFSNEAVSEETEEEVGEVADEAEAHLRANPDLTVEEIKAILREAGEEVIEIIEKEV
B6: GBRAP_52_5941 (protein)
chain: SSSRLKEIAEELIKLALAGDEEGLRKKAREIAKTYSDEEILAIAKEIAKMAKEAPKEDLDAYFRLMEILTEELEKEGRSEELISEIEGLMAKAMYENELK
B7: GBRAP_160_4588 (protein)
chain: MESLEKMKEIVREELEEAKEMIVGETAEQRATIVLGAGGEIVMELSENPEASDELEDEVLKIADEAADTILANPNITEEEFNALLDEMEKKMIEAIEKHL
B8: GBRAP_11_2927 (protein)
chain: KKEKIKEIAELAEELAEAADRLIAEGTDNEELRKKLEELLEKLVELVKEYGDEADKKDAEHMRELWEKAKADPANAVQYLTELRNEARVLSGIYLLEYDE
B9: GBRAP_139_3733 (protein)
chain: SADDAAVAEVVALTKRSVETGGALVAEIADALNALDEDTADRAAEAMAEVLETQPFDVAEALFDALIDTLLTEHKNEDLATIVEAAANRALARIAVREEA
B10: GBRAP_52_6365 (protein)
chain: MLEEAVELLRKAVEATLAGKEEEAEEILKEIVENFSDETIVKAVERLAEEVATKTLEEAEAFLDTAIRLADIMLEAGRDEAKADEIEAIAAKAYSAVLAK
B11: GBRAP_160_4221 (protein)
chain: SETIERIVKIFRENFEEAVELIEGESLEEQKVILDVAVGEVILEVSSDENVTDEMEEVVEKKAEEAAEELLKLKNASREEKLKLIEEKAKELKKELEKLA
B12: GBRAP_160_4219 (protein)
chain: METIERIVEIFRENFLEALELIEGESEEERKVILDVAVGEIILEVDSDENVTDEMEEVVDEKARELAEELLKLKNASEEEKRALIEEKAEELREELEKLA
B13: GBRAP_166_4915 (protein)
chain: SMEELLEEAKRRIEELVKKIPKTDREKQVELAIEIAEVLEELEKAGASEEELDELWRHLAEALKEAGLDVERLMAVVAAAAGLDEEEMERVDEIVEEVLA
B14: GBRAP_52_6254 (protein)
chain: MRARLRADAREIVALVAAGREEEARALARDIAENYNEEELRLFVDEMAALAREARPEELDTVWRAAELMAEELEAAGKPEILVDDLLARVAAAAVEVLAR
B15: GBRAP_52_6084 (protein)
chain: MKEKIEKTAKEIYEAIKAGDKEKALELIKKAVEEFSKEEIKEMLELTAKRVASLGDDAHELFVDILDEAEDILIEAGISEDDALLIVGSAEAALAKAVAA
B16: GBRAP_52_6083 (protein)
chain: MEKEIEETANKIYEAIKAGDKEKALELIKEAIKKFSPEEIKEMLKLTAEKVASLGDEKHELFVDILTEAEDLMIEAGISEEEALLIVGDAEAALAKAVAA
B17: GBRAP_52_6085 (protein)
chain: MEEEIEERAEEIYEAIKAGDKEKALALIKKAIKEFSAEEIKRMLELTAKRVASLGDDAHELFVDILGEAEDLLIEAGISEEEALAIVGAAEAALARAVAA
B18: GBRAP_160_4760 (protein)
chain: KEKLKKLKEEVEEIFKEHLEMLKEVKPEEAPTVVRGAMGEVIMEVMSSEAASDELEEKIGEIADEAEEEAEANKDAPVEFHIKILEEARKKILSLIEEEI
B19: GBRAP_125_2982 (protein)
chain: PTEQELEDLRRFARALGLDEEEAEEAAELARAHSLRGTVYAILAALGEEEAADLVEKLTEEEVARVLRRVAAYLEAHPDATPEEVVALFRELAEEELAKR
B20: GBRAP_139_3718 (protein)
chain: SAAEEKIEKAKEIVEKYKDDLEKLAKELAKLISEVDGETALEIVRAAAEELKDWSWEEWEEFIELLEKELKELGFDEDDVLAIKGEFEAVMAKHLMAKEA
B21: GBRAP_117_2578 (protein)
chain: MEEREEVKRRLRETVREAGKRLEESKSLSPEERRKVEEEVRERIAEAVREALEVLSREEVLDIVEEELLEFDAETYFKIMSFVEEAIEEIREEEEREREE
B22: GBRAP_11_2868 (protein)
chain: KKEKLEELAKLVKEAIEKLEKLLKEGVDNEELRKEIKKLLKEALKLAEKYASPAVAELLKIALEDLEKAEEDPENAKEYVERALAALRVAHGDLLLEIDE
B23: GBRAP_172_4999 (protein)
chain: GTTLLKLNLLGLSKEEAVETAVKAVKETIEKTGNNLVVAVIADDEETVEAVEKAIKKVAKEKGVKVEVVGEAYRSEEDERRVLAAAEAEKINLEYEEEEK
B24: GBRAP_11_2687 (protein)
chain: KKEKLEEGAKLAEELAKLIEELLKEGVDNEKLLKELEKKLKELEKLTKEYADKASQKLTEDIKETWEEMLKDPEKAEEYAKEMLAGARVLAGDYLLEIEE
B25: GBRAP_160_4409 (protein)
chain: SEELKKTAERILEAVKEELELLLELGEIDPEAAAGLLEGTILLEVFEDDSLTEEQEEKLEELAEELAEELRKRLEEEGKMTEEIKEELLKLAKEGLEKII
B26: GBRAP_160_4408 (protein)
chain: SEELEETAERILEAVEDELELLLELGEVDPEAAAGLLEGTILLEAFEDDSLTEEQEEEIEELAEELAERLERLLKEEGRMTEEIVEELLEEAEEGLEEII
B27: GBRAP_160_4407 (protein)
chain: SEALKETAERILEAVKDELDLLLELGKIDPKAAAGLLEGTVLLEMFEDDSLTEEQEEKLEELAERLAERLEKLLKEEGEMTEEIRKELLEEAKRGLEEII
B28: GBRAP_14_3807 (protein)
chain: MEEKKKAITDNTDELKEIVTEILKDAPQEVRDAVLAAIEDFRKTVIENNLNPDEIAELGDELVKKVEEITKDLPADVRARVLAAVRVHTGEIILEVEELE
B29: GBRAP_95_7033 (protein)
chain: EDDKLALESAIEVAVAAAELGDDDAAARALREALELLKKAGKVELDEELLKEAIDVIERVGVKKLPREDVLELLELLLEAAETEEVKELAEKAIERVKKR

Biological target: GABARAP, O95166
Assay: median log2 fold change of GCK-ALFA target abundance (FLAG IP / Myc IP barcode read proportion) (log2 ratio); each designed protein is fused to an ALFA-tag nanobody in HEK293 cells to bring the named protein to FLAG-tagged glucokinase (GCK); Myc marks an untargeted standard; higher = target protein stabilised (more abundant)
Conditions: target protein: 3xFLAG-MCP-GCK-ALFA reporter; HEK293 landing pad (RPLP)
Method: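 LABEL-seq trans screen in HEK293 landing-pad cells. Each de novo designed 100-aa effector handle, binding the indicated effector (E3 ligase, DUB or autophagy protein), is fused to a constant NbALFA target handle and induced with 2 ug/mL doxycycline. A FLAG-MCP-GCK-ALFA target and a Myc-MCP standard reporter were transfected, and after 48 h circRNA barcodes were recovered by anti-FLAG and anti-Myc IP and sequenced. The value is the median across barcodes (at least 3 per design) of log2(FLAG/Myc read-proportion ratio), with the two transfection replicates pooled. Negative values mean degradation and positive values mean stabilisation of the target.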

Sequence of GABARAP, O95166 (O95166 whole entry, the tested form may be a part): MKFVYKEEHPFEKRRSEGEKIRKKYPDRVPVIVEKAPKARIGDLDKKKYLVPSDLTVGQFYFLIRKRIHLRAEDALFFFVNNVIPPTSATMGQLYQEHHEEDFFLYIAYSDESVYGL

Row | Binder | median log2 fold change
1 | B1 | -0.0422
2 | B2 | 0.0598
3 | B3 | 0.156
4 | B4 | -0.271
5 | B5 | -0.617
6 | B6 | 0.165
7 | B7 | -0.211
8 | B8 | 0.134
9 | B9 | 0.133
10 | B10 | -0.000301
11 | B11 | -0.86
12 | B12 | -0.349
13 | B13 | 0.0994
14 | B14 | -0.285
15 | B15 | -0.732
16 | B16 | -0.22
17 | B17 | -0.146
18 | B18 | -0.185
19 | B19 | -0.551
20 | B20 | 0.0839
21 | B21 | 0.274
22 | B22 | 0.0406
23 | B23 | 0.15
24 | B24 | 0.232
25 | B25 | -0.32
26 | B26 | -0.872
27 | B27 | -0.289
28 | B28 | 0.206
29 | B29 | 0.148
